Out of some 390,000 compounds screened, about 4,000 (1%) were called active. Entries that show only a call come without a potency. Inconclusive results (about 4%) are left out. The sample as a whole holds a higher share of actives than the screen did. A number with no mark means an inactive call. The call rests on the fitted dose curve; in most records, active means well fitted inhibition curve with a large enough effect; inconclusive means small, poorly fitted or top-dose-only effect; inactive means no such curve, though single readings can be large or run the other way.
Target: Thioredoxin reductase 1, cytoplasmic (Rattus norvegicus) (UniProt O89049)
Experiment: qHTS Assay for Inhibitors of Mammalian Selenoprotein Thioredoxin Reductase 1 (TrxR1): qHTS; further: nearly all actives have a fitted effect of over 65% in size
Conditions: recombinant rTrxR1, NADPH fluorescence consumption, selenite substrate; series mostly up to 114 µM
Summary of the method: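 Rat TrxR1 (90 nM in the dispensed reagent) was pre-reduced with 400 uM NADPH for 5 min at room temperature, then incubated with compound for 15 min. After 400 uM selenite was added, NADPH fluorescence (Ex 340/Em 450 nm) was followed for 8 min.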
Potency means the concentration at half of the fitted maximal effect.

Thioredoxin reductase 1, cytoplasmic (Rattus norvegicus), sequence (O89049 whole entry, looked up): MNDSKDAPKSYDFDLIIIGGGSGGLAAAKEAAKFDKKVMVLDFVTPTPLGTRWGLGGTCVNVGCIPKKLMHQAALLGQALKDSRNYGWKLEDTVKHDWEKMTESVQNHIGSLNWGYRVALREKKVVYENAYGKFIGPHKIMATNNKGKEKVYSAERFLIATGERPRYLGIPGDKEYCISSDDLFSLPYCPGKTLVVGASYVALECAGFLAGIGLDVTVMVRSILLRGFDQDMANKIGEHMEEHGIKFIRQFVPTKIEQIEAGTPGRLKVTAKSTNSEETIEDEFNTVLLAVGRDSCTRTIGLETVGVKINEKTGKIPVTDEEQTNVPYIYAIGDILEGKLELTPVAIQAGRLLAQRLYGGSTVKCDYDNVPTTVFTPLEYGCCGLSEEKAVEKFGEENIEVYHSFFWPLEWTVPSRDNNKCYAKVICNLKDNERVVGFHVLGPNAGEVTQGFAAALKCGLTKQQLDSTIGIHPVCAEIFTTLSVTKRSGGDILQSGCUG

| Compound | Potency | activity change, negative = inhibition |
| --- | --- | --- |
| CCOC(=O)c1c(NC(=O)c2cc(CC)on2)sc(C(C)=O)c1C | inactive |  |
| Clc1ccccc1CSc1nncn2c1cc1occc12 | inactive |  |
| CC(C)(C)n1nnnc1C(c1ccc2ncccc2c1)N1CCSCC1 (stereo not given) | inactive |  |
| O=C(c1ccc2c(c1)OCO2)N1CCNc2ccccc2C1 | inactive |  |
| COc1ccc(N2C(=O)CSC23C(=O)N(Cc2cccc(F)c2)c2ccccc23)cc1Cl (stereo not given) | inactive |  |
| CCOC(=O)c1c(NC(=O)CCl)sc(C(=O)N(CC)CC)c1C | 31.6 µM (active) |  |
| O=S(=O)(Nc1ccc2nc(-c3ccco3)[nH]c2c1)c1ccccc1 | 56.2 µM (active) |  |
| C1=C(N2CCOCC2)/C(=C/c2nc3ccccc3[nH]2)CC1 | 15.8 µM (active) |  |
| COc1ccccc1-c1noc(CSc2nnc(-c3ccccc3)n2-c2ccc(C)c(C)c2)n1 | inactive |  |
| CCNC(=O)Cn1nc(C)n2c(cc3c(OC)cccc32)c1=O | inactive |  |
| Cc1ccc(NC(=O)CN2c3ccccc3S(=O)(=O)c3ccccc32)cc1F | inactive |  |
| CCc1ccc(S(=O)(=O)N/N=C\c2ccc([N+](=O)[O-])o2)cc1 | 14.1 µM (active) |  |
| Nc1ncnc2nnsc12 | inactive |  |
| O=C(O)c1ccccc1NC(=S)NC(NC(=O)c1ccccc1[N+](=O)[O-])C(Cl)(Cl)Cl (stereo not given) | inactive |  |
| O=C(Cc1ccccc1)Nc1sc2c(c1C(=O)Nc1ccc(Br)cc1)CCC2 | inactive |  |
| COc1cc(NC(=O)c2nc3ccccc3nc2C)cc(OC)c1OC | inactive |  |
| COc1cc(Cl)c(C)cc1NC(=O)CCc1nc2cccnc2n1Cc1cccs1 | inactive |  |
| CCOc1ccc(NC(=S)NC(=O)/C=C/c2ccc(OC)cc2)c([N+](=O)[O-])c1 | inactive |  |
| Cc1ccc(/C=C/C(=O)OCC(=O)NCc2ccc(Cl)cc2)o1 | inactive |  |
| CCc1ccc(NS(=O)(=O)c2ccc3[nH]cc(C(=O)NCCc4cccc(C)c4)c(=O)c3c2)cc1 | inactive |  |
| CCS(=O)(=O)c1ncc(N(Cc2ccc(F)cc2)Cc2ccco2)c(C(=O)Nc2cc(C)ccc2C)n1 | inactive |  |
| Cc1cc(-c2ccc(C)c(S(=O)(=O)N3c4ccccc4CC3C)c2)on1 (stereo not given) | inactive |  |

| Compound | Potency | activity change, negative = inhibition |
| --- | --- | --- |
| O=C(CSc1nnc(CNC(=O)c2ccccc2)n1-c1ccc(F)cc1)Nc1ccccc1F | inactive |  |
| CCC(=O)Nc1cccc(-c2nc3cc(C)ccc3o2)c1 | inactive |  |
| Fc1ccc(CSc2nc(NCc3ccccc3)c3ccccc3n2)cc1 | inactive |  |
| CN(C)c1cccc2ccccc12 | inactive |  |
| NC(=O)CC[C@@H]1NC(=O)[C@@H]2CCCN2C(=O)c2cc([N+](=O)[O-])cc(F)c2NCCC[C@@H](C(N)=O)NC1=O | 12.6 µM (active) |  |
| O=C1/C(=C\c2cccnc2)CN(Cc2ccccc2)C/C1=C\c1cccnc1 | 50.1 µM (active) |  |
| COc1ccc(CN2C(=O)CC(Cc3ccc(C)cc3)C2=O)cc1OC (stereo not given) | inactive |  |
| CCOC(=O)c1cnc2sccn2c1=O | inactive |  |
| CC(=O)/C(C)=N/O | inactive |  |
| COc1ccc(NC(=O)CSc2nc3ccccc3[nH]2)cc1 | inactive |  |
| CC1=C(C(=O)OCC2CCCCC2)C(c2c(F)cccc2Cl)CC(=O)N1 (stereo not given) | inactive |  |
| CCOc1ccc(N2C(=O)/C(=C/c3ccc(C)o3)N(C)C2=S)cc1 | 31.6 µM (active) |  |
| O=C(NCCCN1CCN(c2cccc(Cl)c2)CC1)c1nnc(Cc2ccc(F)cc2Cl)o1 | inactive |  |
| CCOC(=O)c1ccc(NC(=O)C2CC(=O)NC(=Nc3ccc(C)c(C)c3)S2)cc1 (stereo not given) | inactive |  |
| COc1cc(OC)c(/C=C/c2ccnc3ccccc23)c(OC)c1 | inactive |  |
| Cc1ccccc1CN1C[C@@H]2C[C@@H](c3ccc4nsnc4c3)N3CCC[C@@]23C1=O | inactive |  |
| CCCN(CCC)c1c([N+](=O)[O-])c(=O)oc2ccccc12 | inactive |  |
| Cc1cccc(NC(=O)CSc2nc3c([nH]c4ccccc43)c(=O)n2-c2cc(C)cc(C)c2)c1 | inactive |  |
| Cc1cccc(CSc2nc3ccncc3n2CC(=O)N(C)C2CCCCC2)c1 | inactive |  |
| COc1ccc(CN2CCNC(=O)C2CC(=O)N(C)Cc2ccccn2)cc1OC (stereo not given) | inactive |  |
| COc1ccccc1NC(=O)c1cc(C2CC2)nc2c1c(C)nn2-c1ccc(C)cc1 | inactive |  |
| CCCSc1ncc(Cl)c(C(=O)Nc2c(C(=O)Nc3ccccc3)oc3ccccc23)n1 | inactive |  |

| Compound | Potency | activity change, negative = inhibition |
| --- | --- | --- |
| COc1ccc(N2C(=O)/C(=C\c3ccco3)N=C2SCC(N)=O)cc1Cl |  | -3.55% [at 57.1 µM] |
| COc1ccc(C)cc1NC(=O)COCc1cc(-c2cccs2)on1 | inactive |  |
| CCCCC(CCCC)c1ccc(C=Nc2ccc(/C=C/c3ccnc4ccccc34)cc2)cc1 | inactive |  |
| Cc1ccc(S(=O)(=O)N(C)C)cc1NC(=O)C1Cc2ccccc2CN1C(=O)c1ccco1 (stereo not given) | 39.8 µM (active) |  |
| COc1cccc(C2C(C(=O)Nc3ccc(C)cc3C)=C(C)Nc3c(C(=O)Nc4ccccc4)cnn32)c1 (stereo not given) | inactive |  |
| C=CC1(C)CC(=O)C2(O)C(C)(O1)C(OC(C)=O)C(O)C1C(C)(C)CCC(O)C12C (stereo not given) | inactive |  |
| Cc1ccc(C(=O)CC2(O)C(=O)N(CCc3ccccc3)c3ccc(Br)cc32)cc1 (stereo not given) | inactive |  |
| CCOc1ccc(N2C(=O)CC(N(O)c3ccccc3)C2=O)cc1 (stereo not given) | 12.6 µM (active) |  |
| COCCNc1nnc(SCC(=O)NNC(=O)c2ccco2)s1 | inactive |  |
| O=C(NC(=S)Nc1ncccn1)c1ccccc1Br | inactive |  |
| Nc1nc(Sc2ncccc2[N+](=O)[O-])n[nH]1 | inactive |  |
| COc1ccc(-c2cc(-c3nc(-c4cc(OC)c(OC)c(OC)c4)no3)[nH]n2)c(OC)c1 | inactive |  |
| Fc1cc(Br)ccc1NC(=S)Nc1cccnc1 | 50.1 µM (active) |  |
| O=C(CC(n1cncn1)C(Cl)(Cl)Cl)c1ccc([N+](=O)[O-])cc1 (stereo not given) | 3.55 µM (active) |  |
| COc1cccc(C(=O)Nc2ccc3oc(-c4ccc5ccccc5c4)nc3c2)c1 | inactive |  |
| COc1ccc(NC(=O)c2ccc3nc(CCc4ccccc4)oc3c2)c(OC)c1 | inactive |  |
| CCCCCCCNc1ccc(/C=C/c2ccnc3ccccc23)cc1 | inactive |  |
| COc1ccc(-c2nc3c(c(SCC(=O)Nc4ccc(C(=O)O)cc4)n2)Cc2ccccc2O3)cc1 | inactive |  |
| CC1(C)C/C(=N/Nc2ccc([N+](=O)[O-])cc2[N+](=O)[O-])C(C)(C)O1 | inactive |  |
| O=c1cc(-c2ccccc2)[nH]c2nc(Cl)ccc12 | inactive |  |
| O=C(NCCCc1ccccc1)c1ccc2c(c1)sc1nc(-c3ccc(F)cc3)cn12 | inactive |  |

Reference: PubChem BioAssay AID588453 (National Center for Advancing Translational Sciences (NCATS), 2011)
